# Assay results reported in PubChem BioAssay (NCATS).
# Where “and” joins values, the source holds several entries; their conditions need not be identical. Equal values may be shown once. Values without a mark were called inactive. Records with an inconclusive call do not appear. Where a call stands in place of a potency, no number is given. Calls of active or inactive are those of the source. Unless noted, calls come from the whole dose curve; as a rule, active = well fitted curve in the direction sought with a large enough effect; inconclusive = small, poorly fitted or top-dose-only effect, or another doubt; inactive = no such curve, though single readings can be large; an effect the other way counts as inactive or inconclusive.
# What was measured:
# [1] = target: Endonuclease 4 (Escherichia coli (strain K12)) (UniProt P0A6C1); test: Counterscreen for APE1 Inhibitors: qHTS Validation Assay for Inhibitors of Endonuclease IV (AID 1708); note: potency is the fitted concentration of half-maximal effect
# Procedure, shortened: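 Incision of a double-stranded 50 nM TAMRA/BHQ-2 abasic substrate was followed kinetically (525/598 nm, reads every 60 s) after 15 min enzyme–compound preincubation with 2 nM EndoIV in pH 7.5 Tris buffer with MgCl2, DTT and Tween-20; concentration-response format.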
# [2] = qHTS for differential inhibitors of proliferation of Plasmodium falciparum line 7G8 (AID 1815);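 note: parasite growth measured after three days of incubation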
# [3] = qHTS for differential inhibitors of proliferation of Plasmodium falciparum line D10 (AID 1877);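 note: parasites grown with compound for 72 h before DNA staining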
# [4] = qHTS for differential inhibitors of proliferation of Plasmodium falciparum line HB3 (AID 1886); details: Potency: Plasmodium falciparum HB3 proliferation inhibition;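 note: parasites grown with compound for 72 h before SYBR Green readout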
# [5] = target: Ferritin light chain (Equus caballus) (UniProt P02791); test: qHTS Validation Assay for Identification of Novel General Anesthetics (AID 2323); note: series mostly up to about 77 µM
# Procedure, shortened: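 Fluorescence at 535 nm (excitation 380 nm) reported loss of 1-AMA binding to horse-spleen apoferritin (10 uM) in PBS with 50% saturated 1-aminoanthracene, after 10 min room-temperature incubation with compound; values from Hill fits of normalized response.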
# [6] = target: ATP-dependent DNA helicase Q1 (Homo sapiens) (UniProt P46063); test: qHTS Validation Assay for Inhibitors of RecQ-Like Dna Helicase 1 (RECQ1) (AID 2353)
# Procedure, shortened: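 RECQ1T1 50 nM; forked duplex (20 bp + 30-nt ss tails) 200 nM, ATP 2 mM final; pH 8.0, 2 mM MgCl2, 2.5 ug/ml poly(dI-dC); 15 min compound preincubation; discontinuous kinetic read over 2 h at RT.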
# [7] = Validation screen for small molecules that induce DNA re-replication in MCF 10A normal breast cells (AID 463097); note: nearly all actives have a fitted effect of over 60% in size
# Procedure, shortened: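 Image-based qHTS: normal breast cells are incubated with compound for 48 hr, stained with Hoechst, and scanned for total nuclear fluorescence. Compounds raising the fraction of nuclei with elevated DNA content count as re-replication inducers.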
# [8] = Quantitative high throughput screen for delayed death inhibitors of the malarial parasite plastid, 48 hour incubation (AID 488752); note: nearly all actives have a fitted effect of over 65% in size
# Procedure, shortened: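 First, compound was pinned into RPMI 1640 medium containing 0.5% Albumax. Next, reporter-parasite-infected erythrocytes were added to 2% hematocrit and 0.1% parasitemia. After 48 h at 37 C under 5% CO2, luciferase detection reagent was added and luminescence read.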
# [9] = target: M-phase phosphoprotein 8 (Homo sapiens) (UniProt Q99549); test: qHTS Validation Assay for Inhibitors for MPP8 Chromodomain Interactions with Methylated Histone Tails (AID 488949); note: potency is the fitted concentration of half-maximal effect; nearly all actives have a fitted effect of over 55% in size
# Procedure, shortened: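 50 nM MPP8 + 50 nM b-H3K9me3 peptide, PBS pH 7.4/0.01% Tween-20, 30 min RT; + cpd 30 min RT; + AlphaScreen donor/Ni-chelate acceptor beads 10 ug/mL final, 30 min dark; luminescence read.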
# [10] = target: Transient receptor potential cation channel subfamily V member 1 (Homo sapiens) (UniProt Q8NER1); test: HTS Assay for Compounds that Act as Enhancers of the Vanilloid Receptor 1 (AID 488979)
# Procedure, shortened: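 Calcium influx kinetics via Fluo-8 (480/520 nm) in TRPV1-expressing cells, 2000/well cultured overnight at 35.5C. Compound-alone read 3 min (agonist phase), followed by EC20 capsaicin challenge for 2 min (enhancer phase).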
# [11] = target: Thyrotropin receptor (Homo sapiens) (UniProt P16473); test: qHTS Assay for Antagonists of the Thyroid Stimulating Hormone Receptor (AID 488980); note: series mostly up to about 58 µM
# Procedure, shortened: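 Readout is cAMP by HTRF competition between cellular cAMP and cAMP-d2 for a cryptate-labelled antibody. Antagonism was assessed in TSHR-transfected HEK293 cells stimulated with 4 nM TSH (EC80, final) in the presence of RO 20-1724.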
# [12] = target: Tyrosyl-DNA phosphodiesterase 1 (Homo sapiens) (UniProt Q9NUW8); test: Confirmation Assay for Inhibitors of Tyrosyl-DNA Phosphodiesterase (TDP1) (AID 489007); details: recombinant human TDP1 enzymatic activity, dose-response; note: potency is the fitted concentration of half-maximal effect; nearly all actives have a fitted effect of over 40% in size
# Procedure, shortened: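 Compounds are preincubated 15 min at room temperature with 1 nM recombinant human Tdp1. The reaction starts on adding 15 nM FITC-phosphotyrosine DNA substrate, runs 5 min, and is detected by AlphaScreen beads after 10 min.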
# [13] = target: Thyrotropin-releasing hormone receptor (Homo sapiens) (UniProt P34981); test: qHTS for Small Molecule Agonists and Allosteric Enhancers of Human TRH Receptor: Validation Screen for Agonists (AID 493127;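 active = calcium activation more than 3 SD above the typical response in the agonist read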;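 note: intracellular calcium rise by fluo-8 fluorescence before TRH EC20 addition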); details: TRH receptor agonist cell assay; at 2 µM; active compounds read high
# Procedure, shortened: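 Compounds are added by online pintool to dye-loaded TRHR cells while fluorescence is recorded every second. A rise in calcium signal during the agonist read marks activation; a later 10 nM TRH addition (EC20) serves the separate enhancer mode.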
# [14] = target: Galactokinase (Homo sapiens) (UniProt P51570); test: qHTS Validation Assay for Inhibitors of Human Galactokinase (GALK) (AID 493189)
# Procedure, shortened: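 5 nM GALK / 100 uM galactose / 35 uM ATP, 20 mM HEPES pH8.0, 5 mM MgCl2, 60 mM NaCl, 1 mM DTT, 0.01% BSA (final). RT 1 h; Kinase-Glo Plus luminescence.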
# [15] = Validation screen for small molecules that induce DNA re-replication in SW480 colon adenocarcinoma cells (AID 504364)
# Procedure, shortened: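 Image-based qHTS: compounds were incubated with SW480 cells for 48 hr, nuclei stained with Hoechst, and per-nucleus fluorescence intensity scanned to flag cells with excess DNA content.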
# [16] = target: Ubiquitin carboxyl-terminal hydrolase 1 (Homo sapiens) (UniProt O94782); test: Inhibitors of USP1/UAF1: Pilot qHTS (AID 504865); note: potency is the fitted concentration of half-maximal effect; nearly all actives have a fitted effect of over 35% in size
# Procedure, shortened: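 In 50mM HEPES pH 7.8 containing 0.5mM EDTA, 1mM TCEP, 0.1 mg/ml BSA and 0.01% Tween-20, 1nM USP1/UAF1 is exposed to compound for 15 min, then Ub-Rho (150nM final) is added and fluorescence is read over time.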
# [17] = target: DNA dC->dU-editing enzyme APOBEC-3G (Homo sapiens) (UniProt Q9HC16); test: qHTS for inhibitors of Vif-A3G interactions: Validation (AID 588379)
# Procedure, shortened: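 Yellow fluorescence (Ex 488, Em 500-530) of Vif-coexpressing HeLa A3G-eYFP cells, scanned by Acumen cytometer, reports blocked A3G degradation. Cells plated at 700/well overnight at 37 deg C before compound addition, then a further overnight compound incubation at 37 deg C.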
# [18] = Confirmatory screen GU Rhodamine qHTS for Zika virus inhibitors qHTS (AID 1347157); note: potency is the fitted concentration of half-maximal effect; nearly all actives have a fitted effect of over 70% in size
# Procedure, shortened: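 Percent inhibition came from the 15-min rise in Rhodamine110 fluorescence (1.5 microM substrate, ~15% conversion), normalized to no-inhibitor and no-enzyme wells and Hill-fitted. Unlinked protease, 25 nM, pH 8.0 Tris buffer; compounds up to 114 microM, 15-min preincubation.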
# [19] = Confirmatory screen NINDS Rhodamine qHTS for Zika virus inhibitors (AID 1347161); note: potency is the fitted concentration of half-maximal effect; nearly all actives have a fitted effect of over 60% in size
# Procedure, shortened: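 Percent inhibition, normalized to uninhibited and enzyme-free controls, is fitted to a 4-parameter Hill equation. Fluorescence change comes from a 15-min cleavage of 1.5 microM bis-peptide Rhodamine110 substrate by 25 nM linked NS2B-NS3 at room temperature.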
# [20] = tested on: Zika virus NS2B-NS3 protease (linked); test: 384 well plate NINDS AMC confirmatory qHTS for Zika virus inhibitors (AID 1347163); note: potency is the fitted concentration of half-maximal effect; nearly all actives have a fitted effect of over 50% in size
# Procedure, shortened: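 Fluorescence at 355/460 nm was read after 25 minutes of cleavage of 30 microM Ac-VKTGKR-AMC at room temperature, in the dark. Before substrate addition, compounds (up to 1 mM final) sat ~15 minutes with 5, 30 or 60 nM linked protease. Signals were normalized to no-enzyme and no-inhibitor wells.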
# [21] = tested on: Zika virus NS2B-NS3 protease (linked construct); test: 384 well plate NINDS Rhodamine confirmatory qHTS for Zika virus inhibitors (AID 1347164);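 note: fluorescence from protease cleavage of Ac-LKRR-rhodamine 110 substrate; potency is the fitted concentration of half-maximal effect; nearly all actives have a fitted effect of over 65% in size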
# Procedure, shortened: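 Enzyme (final 5/30/60 nM) + cpd (DMSO), ~15 min; add Ac-LKRR-Rd 10 microM final; 25 min RT, dark; FI ex 485/em 538; normalized to no-enzyme, no-inhibitor ctrls; aprotinin intraplate ctrl.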
# [22] = Tertiary RLuc qRT-PCR qHTS assay for Zika virus inhibitors (AID 1347169); note: top concentration of the series differs between compounds; nearly all actives have a fitted effect of over 55% in size
# Procedure, shortened: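 Vero, 1,000 cells/well, o/n 37 C; cpd pinned in DMSO; ZIKV-RLuc Cambodian, MOI 1-2, 48-72 h 37 C; live-cell RLuc substrate, lum read at 1-1.5 h.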
# Chain of Tyrosyl-DNA phosphodiesterase 1 (Homo sapiens) (Q9NUW8 whole entry, looked up): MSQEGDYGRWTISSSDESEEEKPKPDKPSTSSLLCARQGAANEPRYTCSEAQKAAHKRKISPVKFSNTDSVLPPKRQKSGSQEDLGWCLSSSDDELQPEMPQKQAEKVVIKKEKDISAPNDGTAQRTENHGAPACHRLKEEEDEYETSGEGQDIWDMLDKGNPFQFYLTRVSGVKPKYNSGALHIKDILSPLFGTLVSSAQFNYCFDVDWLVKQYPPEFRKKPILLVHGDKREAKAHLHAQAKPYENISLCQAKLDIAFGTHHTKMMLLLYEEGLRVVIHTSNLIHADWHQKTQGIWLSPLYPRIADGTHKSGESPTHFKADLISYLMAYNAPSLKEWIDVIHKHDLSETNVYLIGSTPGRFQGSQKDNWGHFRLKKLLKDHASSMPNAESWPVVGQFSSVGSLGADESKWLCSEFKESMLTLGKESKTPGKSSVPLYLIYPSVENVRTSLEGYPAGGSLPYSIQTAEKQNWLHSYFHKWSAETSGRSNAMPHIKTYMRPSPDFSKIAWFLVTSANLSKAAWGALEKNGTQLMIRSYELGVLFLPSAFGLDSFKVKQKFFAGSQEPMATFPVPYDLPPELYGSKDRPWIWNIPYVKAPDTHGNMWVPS
# Chain of M-phase phosphoprotein 8 (Homo sapiens) (Q99549 whole entry, looked up): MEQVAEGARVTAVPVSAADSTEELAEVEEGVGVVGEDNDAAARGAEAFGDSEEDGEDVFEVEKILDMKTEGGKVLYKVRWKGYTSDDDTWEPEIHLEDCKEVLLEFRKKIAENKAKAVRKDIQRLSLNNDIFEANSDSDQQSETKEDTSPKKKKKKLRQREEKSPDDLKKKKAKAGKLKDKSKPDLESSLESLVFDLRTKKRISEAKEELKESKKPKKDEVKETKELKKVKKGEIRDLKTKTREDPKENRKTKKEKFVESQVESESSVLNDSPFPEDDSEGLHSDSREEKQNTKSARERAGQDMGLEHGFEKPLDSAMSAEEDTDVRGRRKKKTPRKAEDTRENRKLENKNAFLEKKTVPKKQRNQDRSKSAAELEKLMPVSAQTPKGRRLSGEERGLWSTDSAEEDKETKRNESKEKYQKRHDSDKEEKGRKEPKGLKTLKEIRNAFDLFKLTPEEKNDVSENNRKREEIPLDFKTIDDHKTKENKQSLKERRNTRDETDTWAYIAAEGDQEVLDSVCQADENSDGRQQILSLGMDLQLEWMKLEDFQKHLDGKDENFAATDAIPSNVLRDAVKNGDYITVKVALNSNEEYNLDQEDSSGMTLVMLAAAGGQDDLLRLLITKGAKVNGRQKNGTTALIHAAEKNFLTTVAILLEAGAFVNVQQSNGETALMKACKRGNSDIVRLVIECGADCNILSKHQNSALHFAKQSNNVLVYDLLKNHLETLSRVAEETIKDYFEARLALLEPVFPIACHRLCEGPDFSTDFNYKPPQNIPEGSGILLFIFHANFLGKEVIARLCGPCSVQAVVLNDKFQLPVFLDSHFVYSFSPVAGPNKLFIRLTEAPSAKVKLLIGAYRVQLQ
# Chain of Ubiquitin carboxyl-terminal hydrolase 1 (Homo sapiens) (O94782 whole entry, looked up): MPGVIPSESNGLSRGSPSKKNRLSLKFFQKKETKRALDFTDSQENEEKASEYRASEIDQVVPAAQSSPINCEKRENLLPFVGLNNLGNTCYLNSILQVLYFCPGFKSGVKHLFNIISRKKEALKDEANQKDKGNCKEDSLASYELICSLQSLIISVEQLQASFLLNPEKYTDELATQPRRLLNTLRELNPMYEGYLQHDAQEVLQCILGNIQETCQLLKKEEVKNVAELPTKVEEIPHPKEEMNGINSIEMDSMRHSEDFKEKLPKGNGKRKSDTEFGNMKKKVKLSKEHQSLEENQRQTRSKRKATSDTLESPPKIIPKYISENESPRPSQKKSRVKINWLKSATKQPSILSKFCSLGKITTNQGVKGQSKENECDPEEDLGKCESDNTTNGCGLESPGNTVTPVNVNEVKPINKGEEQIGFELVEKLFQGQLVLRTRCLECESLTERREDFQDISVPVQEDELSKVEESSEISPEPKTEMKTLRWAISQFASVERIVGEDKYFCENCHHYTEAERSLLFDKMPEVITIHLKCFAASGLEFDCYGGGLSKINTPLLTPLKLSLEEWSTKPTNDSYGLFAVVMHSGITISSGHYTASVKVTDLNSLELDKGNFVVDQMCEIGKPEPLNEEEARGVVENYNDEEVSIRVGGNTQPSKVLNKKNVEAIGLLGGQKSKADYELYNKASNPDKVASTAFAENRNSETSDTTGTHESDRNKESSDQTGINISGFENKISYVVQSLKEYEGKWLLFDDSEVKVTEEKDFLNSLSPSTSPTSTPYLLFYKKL
# Chain of Transient receptor potential cation channel subfamily V member 1 (Homo sapiens) (Q8NER1 whole entry, looked up): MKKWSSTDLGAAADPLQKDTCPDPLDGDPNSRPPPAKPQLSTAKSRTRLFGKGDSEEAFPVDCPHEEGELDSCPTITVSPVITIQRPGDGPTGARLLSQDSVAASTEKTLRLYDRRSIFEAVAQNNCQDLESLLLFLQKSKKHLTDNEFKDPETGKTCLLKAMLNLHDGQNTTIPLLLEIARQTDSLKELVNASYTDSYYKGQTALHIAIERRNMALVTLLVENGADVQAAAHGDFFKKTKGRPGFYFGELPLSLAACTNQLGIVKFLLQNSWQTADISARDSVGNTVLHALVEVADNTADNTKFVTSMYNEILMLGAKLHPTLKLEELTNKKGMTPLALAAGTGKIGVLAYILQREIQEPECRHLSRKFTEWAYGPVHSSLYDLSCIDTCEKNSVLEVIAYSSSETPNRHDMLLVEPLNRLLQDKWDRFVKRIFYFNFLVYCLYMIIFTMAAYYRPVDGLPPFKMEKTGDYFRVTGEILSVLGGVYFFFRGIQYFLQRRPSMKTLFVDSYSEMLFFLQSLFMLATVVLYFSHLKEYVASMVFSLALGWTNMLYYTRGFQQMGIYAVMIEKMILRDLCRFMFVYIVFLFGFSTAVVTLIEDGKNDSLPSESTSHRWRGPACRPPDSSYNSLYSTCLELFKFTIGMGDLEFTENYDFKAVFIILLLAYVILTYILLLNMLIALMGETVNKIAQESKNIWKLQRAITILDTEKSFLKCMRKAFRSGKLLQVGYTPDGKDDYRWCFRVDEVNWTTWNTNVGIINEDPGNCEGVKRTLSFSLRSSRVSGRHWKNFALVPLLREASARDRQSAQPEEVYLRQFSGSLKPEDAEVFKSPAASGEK
# Chain of Thyrotropin-releasing hormone receptor (Homo sapiens) (P34981 whole entry, looked up): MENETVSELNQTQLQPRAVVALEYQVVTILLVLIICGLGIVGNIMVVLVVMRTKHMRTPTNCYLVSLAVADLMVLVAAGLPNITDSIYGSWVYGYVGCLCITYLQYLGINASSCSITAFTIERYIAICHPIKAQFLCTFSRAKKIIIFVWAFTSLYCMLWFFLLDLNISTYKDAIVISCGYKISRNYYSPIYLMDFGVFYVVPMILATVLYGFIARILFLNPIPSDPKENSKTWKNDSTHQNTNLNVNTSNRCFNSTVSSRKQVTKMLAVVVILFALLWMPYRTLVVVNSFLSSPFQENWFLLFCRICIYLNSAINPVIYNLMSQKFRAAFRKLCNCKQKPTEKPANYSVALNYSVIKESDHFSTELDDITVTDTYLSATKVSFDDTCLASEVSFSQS
# Chain of ATP-dependent DNA helicase Q1 (Homo sapiens) (P46063 whole entry, looked up): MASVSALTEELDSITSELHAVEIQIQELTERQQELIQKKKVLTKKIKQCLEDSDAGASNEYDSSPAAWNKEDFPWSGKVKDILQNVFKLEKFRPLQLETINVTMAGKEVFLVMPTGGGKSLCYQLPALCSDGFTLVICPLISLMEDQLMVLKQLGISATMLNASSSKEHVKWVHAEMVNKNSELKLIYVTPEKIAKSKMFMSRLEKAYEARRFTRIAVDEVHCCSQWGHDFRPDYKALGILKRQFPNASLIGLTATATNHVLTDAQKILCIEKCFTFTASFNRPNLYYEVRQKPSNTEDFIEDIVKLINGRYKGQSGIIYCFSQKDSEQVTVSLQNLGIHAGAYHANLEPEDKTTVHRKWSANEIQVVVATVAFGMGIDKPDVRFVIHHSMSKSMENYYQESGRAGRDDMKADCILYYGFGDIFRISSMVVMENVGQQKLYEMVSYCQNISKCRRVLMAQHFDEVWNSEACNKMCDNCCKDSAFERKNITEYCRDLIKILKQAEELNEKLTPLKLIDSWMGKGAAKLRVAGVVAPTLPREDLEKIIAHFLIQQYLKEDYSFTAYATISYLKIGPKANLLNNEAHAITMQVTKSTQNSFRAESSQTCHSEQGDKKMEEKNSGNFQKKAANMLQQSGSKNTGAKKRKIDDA
# Chain of Galactokinase (Homo sapiens) (P51570 whole entry, looked up): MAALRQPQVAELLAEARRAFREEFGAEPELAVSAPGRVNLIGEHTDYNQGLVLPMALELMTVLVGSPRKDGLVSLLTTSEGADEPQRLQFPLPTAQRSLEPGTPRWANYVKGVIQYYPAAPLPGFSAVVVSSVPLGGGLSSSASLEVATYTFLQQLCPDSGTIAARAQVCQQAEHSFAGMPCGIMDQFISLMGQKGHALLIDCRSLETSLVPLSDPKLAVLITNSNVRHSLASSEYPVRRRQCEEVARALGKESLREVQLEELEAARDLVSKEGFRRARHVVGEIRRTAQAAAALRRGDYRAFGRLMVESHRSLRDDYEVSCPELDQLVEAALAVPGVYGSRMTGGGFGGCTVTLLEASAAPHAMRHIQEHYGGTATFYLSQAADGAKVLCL
# Chain of DNA dC->dU-editing enzyme APOBEC-3G (Homo sapiens) (Q9HC16 whole entry, looked up): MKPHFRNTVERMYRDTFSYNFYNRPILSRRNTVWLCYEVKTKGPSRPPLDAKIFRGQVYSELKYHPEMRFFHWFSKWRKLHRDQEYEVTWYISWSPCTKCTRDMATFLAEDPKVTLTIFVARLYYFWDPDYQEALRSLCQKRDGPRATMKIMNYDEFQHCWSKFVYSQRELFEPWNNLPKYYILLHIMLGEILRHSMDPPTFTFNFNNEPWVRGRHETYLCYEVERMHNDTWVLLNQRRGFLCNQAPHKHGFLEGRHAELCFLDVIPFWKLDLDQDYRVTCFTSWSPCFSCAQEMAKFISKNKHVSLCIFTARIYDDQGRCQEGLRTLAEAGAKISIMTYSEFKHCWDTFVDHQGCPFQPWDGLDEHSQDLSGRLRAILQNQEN
smiles,measurement,setting,value
O=C(Nc1cc(C(=O)Nc2ccc(S(=O)(=O)O)cc2S(=O)(=O)O)cc(C(=O)Nc2ccc(S(=O)(=O)O)cc2S(=O)(=O)O)c1)Nc1cc(C(=O)Nc2ccc(S(=O)(=O)O)cc2S(=O)(=O)O)cc(C(=O)Nc2ccc(S(=O)(=O)O)cc2S(=O)(=O)O)c1,Potency,[1],6.31 µM (active)
same,Potency,[2],inactive
same,Potency,[3],inactive
same,Potency,[4],inactive
same,outcome,[5],inactive
same,Potency,[6],inactive
same,Potency,[7],inactive
same,Potency,[8],inactive
same,Potency,[9],6.31 µM (active)
same,outcome,[10],inactive
same,outcome,[11],inactive
same,Potency,[12],316 nM (active) and 1.26 µM (active)
same,activation,[13],0.312%
same,outcome,[14],inactive
same,outcome,[15],inactive
same,Potency,[16],1 µM (active)
same,Potency,[17],inactive
same,Potency,[18],2.24 µM (active) and 4.47 µM (active)
same,Potency,[19],2.24 µM (active) and 2 µM (active)
same,Potency,[20],8.91 µM (active) and 7.08 µM (active)
same,Potency,[21],3.55 µM (active) and 3.16 µM (active)
same,Potency,[22],inactive
